Here are results for 71 compounds from PubChem BioAssay AID1259343 (VanderVen Lab, College of Veterinary Medicine, Cornell …, 2017).

About 2,900 (47%) of roughly 6,200 compounds were called active. Cut-off read from the data, not from the text of the source: active = inhibition above about 50%; inactive = the rest. So high a share suggests a set chosen from earlier hits. This is one part of the list.

This test in a line: Mycobacterium tuberculosis growth inhibition, primary screen (AID 1259343). The settings on record: inhibition: at 10 µM, hits give high values; outcome: 10 uM.
The term inhibition denotes the drop in the measured response relative to a control, in per cent. As for `CC(C)COC(=O)Nc1ccc2nc(N3CCOCC3)sc2c1`, the inhibition was 27.4% (inactive).
The result for `O=C(Cc1cc(-c2ccc(Cl)cc2)on1)NCCC1=CCCCC1` reads 37.4% (inactive); that for `NC(N)=NCCCCN=C(N)N`, 0.43% (inactive).
Regarding `N#Cc1c(NC(=O)CC2(CC(=O)O)CCCC2)sc2c1CCCC2`, the inhibition entry is “inactive”.
The result for `O=C1NC(=S)NC(=O)C1=Cc1ccc(OCc2ccc(Cl)cc2)cc1` reads 97.1% (active).
In the case of `CC(=O)Nc1cc(C)nn1-c1nc(C)c(C)c(=O)[nH]1` it was 101% (active).
Regarding `C=CCN=c1scc(-c2ccc(OC(F)F)cc2)n1N=Cc1ccc2c(c1)OCO2`, the inhibition was -11.8% (inactive).
The result for `O=c1nc(/C=C/c2cccc3ccccc23)cc(C(F)(F)F)[nH]1` reads -5.05% (inactive).
Take `O=C(NC1=NCCS1)c1sc2cc(F)ccc2c1Cl`: the inhibition was 5.48% (inactive).
As to `FC(F)(F)c1nc(Nc2ccc3c(c2)OCCCO3)c2ccccc2n1`, the inhibition is 100% (active).
The result for `c1ccc(-c2nc(NCCc3ccccn3)c3ccccc3n2)cc1` reads -27% (inactive); that for `Cc1[nH]n2c(=O)cc(C(C)(C)C)nc2c1-c1ccc(Cl)cc1`, 101% (active); that for `CC1CC1c1ccc(/C=C2/SC(N)=NC2=O)o1` (stereo unspecified), 5.99% (inactive).
Take `Cn1c(=O)c2c(S(C)=O)snc2n(C)c1=O` (stereo unspecified): the inhibition is 100% (active).
On to `C(=Nc1ccc(C23CC4CC(CC(C4)C2)C3)cc1)c1ccncc1`, for which the inhibition was -6.32% (inactive).
The result for `CC(NCc1cn(C)nc1-c1ccc(Oc2ccccc2)cc1)c1ccccc1` (stereo unspecified) reads 70.8% (active); that for `CC(C)c1csc(C2CCN(C(=O)CCc3ccsc3)CC2)n1`, 83.6% (active); that for `CC(C)(C)C(=O)C=c1[nH]c(=O)c(=Cc2c(F)c(F)c(F)c(F)c2F)s1`, 101% (active).
As for `CC(C)OCCCNC(=O)Cc1cc(-c2cc3ccccc3o2)on1`, the inhibition is 90.9% (active).
In the case of `CC(C)c1ccc(C#N)c(SC2CC(=O)N(c3ccc(Br)cc3)C2=O)n1` (stereo unspecified) it was 10.7% (inactive).
In the case of `C=CCSc1nn2c(=O)c3ccccc3nc2s1` it was 97.6% (active); in that of `O=S(=O)(Nc1ccc(OC(F)F)c(Cl)c1)c1ccc(Cl)c(Cl)c1`, -2.94% (inactive).
In the case of `CCOc1nc(NC(C)c2ccccc2)ncc1Br` (stereo unspecified) it was 28% (inactive); in that of `CCN=c1scc(C)n1N=Cc1ccc(Br)cc1`, 10.9% (inactive); in that of `Cc1ccc(CNC(=O)c2c(O)nc3sccn3c2=O)cc1`, 74.4% (active).
As to `CC1CC(C)CN(S(=O)(=O)NCc2cc3ccccc3[nH]2)C1` (stereo unspecified), the inhibition was 27.9% (inactive).
On to `O=C1CCC(=O)N1OCCOc1cccc(Oc2ccccc2)c1`, for which the inhibition is 72% (active).
In the case of `COCCN=c1scc(-c2ccco2)n1N=Cc1cc(Br)c(O)c(OC)c1` it was 15.7% (inactive); in that of `CCOC(=O)C1CCCN(c2oc(-c3ccc(Cl)cc3)nc2C#N)C1` (stereo unspecified), 12.5% (inactive); in that of `c1ccc(-c2nnc(NC3CCCCC3)s2)cc1`, 28.9% (inactive).
Regarding `CN1N=C(CC(=O)Nc2ccc(-n3nccc3C(F)(F)F)cc2)CC1=O`, the inhibition was 87.8% (active).
In the case of `Cc1cc(C)c(NC(=O)c2cc(C)nc3c2cnn3C(C)C)c(C)c1` it was 59.8% (active).
Consider `CCc1cn[nH]c1C1CCN(c2noc(-c3ccccc3)n2)CC1`, for which the inhibition is 20.9% (inactive).
Turning to `CC(C)Cn1c(-c2ccco2)nc2c(c(=O)c3ccccc3n2C)c1=O`, the inhibition was -27.4% (inactive).
Regarding `O=C(OCc1cc2c(cc1Br)OCO2)c1cccc(O)c1`, the inhibition is -12.8% (inactive).
With `COC(=O)C1=C(OC)C(=O)OC12C=CC(=O)C=C2`, the inhibition is -11.4% (inactive).
In the case of `Cc1oc(C)c(C(=O)NC2(c3ccccc3)CCC2)c1Br` it was 20.5% (inactive); in that of `COc1ccc(Cc2n[nH]c(=S)o2)cc1`, 101% (active).
The result for `O=C(C=Cc1cccs1)c1cccs1` reads 15.1% (inactive); that for `S=C(NCC1CCCO1)Nc1ccc(N2CCCCC2)cc1` (stereo unspecified), 60.7% (active).
For the compound `CCN(CC(C)C#N)C(=O)Nc1ccc(-c2csnn2)cc1` (stereo unspecified), the inhibition was 80.5% (active).
On to `O=C(NCCc1ccco1)c1ccc(Br)cc1F`, for which the inhibition is 5.5% (inactive).
Consider `COc1cc(/C=C/CN2CCCC(C(=O)Nc3ccc(-c4ccco4)cc3)C2)ccc1O` (stereo unspecified), for which the inhibition is 45.7% (inactive).
Take `Cc1ccc(-c2c(C)sc3nc(CN4CCN(Cc5ccccc5)CC4)[nH]c(=O)c23)cc1`: the inhibition is 96.5% (active).
In the case of `OCC#CCSc1ncnn1-c1ccccc1` it was -60.2% (inactive).
The result for `N#Cc1c(Cl)cccc1NCC1CN(Cc2ccccc2)CCO1` (stereo unspecified) reads 57.3% (active); that for `COc1ccc(C(=O)NCCCn2cccn2)cc1OC1CCN(C(C)=O)CC1`, 17.6% (inactive).
In the case of `O=C(Cc1cccc(Cl)c1)N1CCOC(COCc2ccccc2F)C1` (stereo unspecified), the inhibition was 30.4% (inactive).
The result for `CC(N=c1ccccn1C(=O)Nc1ccc(Cl)c(Cl)c1)c1ccco1` (stereo unspecified) reads -3.96% (inactive).
As for `CN(Cc1cccc(C(F)(F)F)c1)C(=O)c1cn(Cc2ccccc2Cl)nn1`, the inhibition was 20.9% (inactive).
In the case of `S=c1oc(-c2cccc(Cl)c2)nn1CN1CCC(c2nnc3ccccn23)CC1` it was 22.7% (inactive); in that of `Cc1cc(OCCCn2cnc3ccccc32)ccc1[N+](=O)[O-]`, 61.1% (active).
In the case of `O=C(CC[N+](=O)[O-])OC[C@H]1O[C@@H](O)[C@H](OC(=O)CC[N+](=O)[O-])[C@@H](OC(=O)CC[N+](=O)[O-])[C@@H]1OC(=O)CC[N+](=O)[O-]` it was 82.8% (active); in that of `CC(Oc1ccc(Cl)cc1Cl)c1nc(-c2ccncc2)no1` (stereo unspecified), 43.3% (inactive).
In the case of `O=C(c1csc(COc2ccc(F)cc2F)n1)N1CCCC1` it was -0.05% (inactive); in that of `COCCNC(=S)NN=C(C)c1ccc(Cl)s1`, 79.3% (active); in that of `CCCCCCCC(C)=NNc1nc2ccccc2s1`, “inactive”.
As for `CN(CC(O)COCc1ccc2c(c1)OCO2)c1ncc(C(F)(F)F)cc1Cl` (stereo unspecified), the inhibition is 78% (active).
The result for `CC1CCc2onc(C(=O)Nc3nc4ccccc4n3C)c2C1` (stereo unspecified) reads 7% (inactive); that for `CC1CCC2(CC1)Oc1ccccc1C1CC(c3ccccc3)=NN12` (stereo unspecified), 55.7% (active).
In the case of `CCc1cc(=O)[nH]c(-n2nc(C)cc2NC(=O)c2ccccc2[N+](=O)[O-])n1` it was 101% (active); in that of `CCC(CC)C(NC[c-]1[c-][c-][c-][c-]1)c1ccccc1.[Fe].[c-]1[c-][c-][cH-][c-]1` (stereo unspecified), 36.6% (inactive); in that of `COc1cccc(Oc2ccc(C(F)(F)F)cc2NC(C)=O)c1`, 82.6% (active).
The result for `Cc1cc(OCC2CN(C(=O)c3ccc(C#N)cc3F)CCO2)ccc1Cl` (stereo unspecified) reads 5.04% (inactive); that for `CC1CCc2c(Cl)cc(Cl)c(O)c2N1` (stereo unspecified), 103% (active).
For the compound `Cc1cc(NC(=O)C(C)Nc2ccc(Br)c(C)c2)on1` (stereo unspecified), the inhibition was 14% (inactive).
With `COc1ccc(C)cc1NC(=O)N1CCN(CCCOC(c2ccc(Cl)cc2)c2ccc(Cl)cc2)CC1`, the inhibition is -0.67% (inactive).
The result for `O=C(Nc1ccc(Oc2ccccc2)cc1)C1CC(=O)N(C2CC2)C1` (stereo unspecified) reads 66.1% (active); that for `Cc1cc(N)n(-c2nc3c(cnn3-c3ccccc3)c(=O)[nH]2)n1`, 5.14% (inactive).
With `S=c1[nH]nc(COc2ccc(Cl)cc2)o1`, the inhibition was 91.8% (active).
For `O=C(OCC(=O)N1CCN(c2ccc(F)cc2)CC1)c1ccc(O)cc1`, the inhibition was 87.3% (active).
